For 14 molecules, Potency and max response results are on record in PubChem BioAssay (Tox21).

Assay [1] is described as follows: qHTS RealTime-Glo MT Cell Viability Assay in HepG2 cells - 40 hour (AID 1224870). Also: nearly all actives have a fitted effect of over 50% in size. Also: potency is read from the fitted curve at half-maximal effect. The method, boiled down: (§1)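 HepG2 cells mixed with RealTime-Glo MT reagents (NanoLuc plus cell-permeant prosubstrate) were seeded at 600 cells/well, incubated 5 h at 37 C/5% CO2, then pinned with compounds in DMSO; nonlytic luminescence tracked viability during 40 h treatment.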
A short description of assay [2]: A CellTox Green Cytotoxicity Assay to monitor cytotoxicity in HEK293 cells - 40 hour (AID 1224871). Also: nearly all actives have a fitted effect of over 45% in size. The procedure, abridged: (§2)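 Fluorescence intensity, read at 0, 8, 16, 24, 32 and 40 h of compound treatment, reflected dye binding to DNA of dead HEK293 cells; compounds (23 nL, DMSO) were added 5 h after plating cells with reagent.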
Assay [3] can be described thus: qHTS RealTime-Glo MT Cell Viability Assay in HEK293 cells - 16 hour (AID 1224872). Also: top concentration of the series differs between compounds; nearly all actives have a fitted effect of over 50% in size. The procedure, abridged:
(§3)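 Assay medium contained NanoLuc luciferase plus cell-permeant prosubstrate, added with HEK293 cells at 600 cells/well. After 5 h at 37 C/5% CO2 compounds were added; plates stayed at 37 C for 40 h with serial luminescence reads.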

A short description of assay [4]: qHTS RealTime-Glo MT Cell Viability Assay in HepG2 cells - 8 hour (AID 1224873). Also: nearly all actives have a fitted effect of over 55% in size. The procedure, abridged: as §1
Assay [5] can be described thus: qHTS RealTime-Glo MT Cell Viability Assay in HEK293 cells - 40 hour (AID 1224874). Also: nearly all actives have a fitted effect of over 50% in size. As to conditions: RealTime-Glo luminescence; max response: hits give low values. The method, boiled down: (§4)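 Viable HEK293 cells reduce a cell-permeant prosubstrate; the product diffuses out and is consumed by NanoLuc in the medium to give light. Compounds went in after a 5 h incubation and plates were read over the treatment course.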

The nature of assay [6]: A CellTox Green Cytotoxicity Assay to monitor cytotoxicity in HEK293 cells - 24 hour (AID 1224875). Also: series mostly up to about 77 µM; nearly all actives have a fitted effect of over 45% in size. The method, boiled down: as §2
The nature of assay [7]: A CellTox Green Cytotoxicity Assay to monitor cytotoxicity in HepG2 cells - 16 hour (AID 1224876). Also: nearly all actives have a fitted effect of over 45% in size. The procedure, abridged: (§5)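 Using 1536-well format, dye-containing HepG2 suspension was seeded, allowed 5 h at 37 C/5% CO2, dosed by pintool with compounds, positive and negative controls, and imaged for fluorescence across 40 h.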
Assay [8] is described as follows: qHTS RealTime-Glo MT Cell Viability Assay in HepG2 cells - 32 hour (AID 1224877). Also: nearly all actives have a fitted effect of over 55% in size. Also: potency is read from the fitted curve at half-maximal effect. The procedure, abridged: (§6)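 qHTS, HepG2, 600 cells/well, RealTime-Glo (NanoLuc + prosubstrate) added with cells; 5 h preincubation; DMSO compound addition; 37 C; luminescence at 0/8/16/24/32/40 h.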
A short description of assay [9]: A CellTox Green Cytotoxicity Assay to monitor cytotoxicity in HepG2 cells - 24 hour (AID 1224878). Also: nearly all actives have a fitted effect of over 45% in size. The procedure, abridged: as §5
Assay [10] is described as follows: A CellTox Green Cytotoxicity Assay to monitor cytotoxicity in HepG2 cells - 40 hour (AID 1224879). Also: nearly all actives have a fitted effect of over 40% in size. The procedure, abridged: as §5
Assay [11] in a line: qHTS RealTime-Glo MT Cell Viability Assay in HEK293 cells - 0 hour (AID 1224880). The method, boiled down:
as §4

Assay [12] can be described thus: A CellTox Green Cytotoxicity Assay to monitor cytotoxicity in HepG2 cells - 0 hour (AID 1224882). Also: nearly all actives have a fitted effect of over 35% in size. The procedure, abridged: as §5
Assay [13] can be described thus: A CellTox Green Cytotoxicity Assay to monitor cytotoxicity in HepG2 cells - 32 hour (AID 1224883). Also: nearly all actives have a fitted effect of over 50% in size. The procedure, abridged:
as §5

Assay [14] is described as follows: A CellTox Green Cytotoxicity Assay to monitor cytotoxicity in HEK293 cells - 8 hour (AID 1224884). Also: nearly all actives have a fitted effect of over 35% in size. The procedure, abridged: as §2
Assay [15] can be described thus: qHTS RealTime-Glo MT Cell Viability Assay in HepG2 cells - 16 hour (AID 1224885). Also: nearly all actives have a fitted effect of over 50% in size. The procedure, abridged:
as §6

A short description of assay [16]: qHTS RealTime-Glo MT Cell Viability Assay in HEK293 cells - 24 hour (AID 1224886). The method, boiled down:
as §3

Assay [17] in a line: qHTS RealTime-Glo MT Cell Viability Assay in HEK293 cells - 8 hour (AID 1224887). The method, boiled down:
as §4

Assay [18] can be described thus: A CellTox Green Cytotoxicity Assay to monitor cytotoxicity in HEK293 cells - 16 hour (AID 1224888). Also: nearly all actives have a fitted effect of over 35% in size. The procedure, abridged:
as §2

Assay [19] is described as follows: qHTS RealTime-Glo MT Cell Viability Assay in HepG2 cells - 0 hour (AID 1224889). Also: nearly all actives have a fitted effect of over 50% in size. The method, boiled down:
as §6

The nature of assay [20]: A CellTox Green Cytotoxicity Assay to monitor cytotoxicity in HEK293 cells - 32 hour (AID 1224881). Also: nearly all actives have a fitted effect of over 40% in size. The method, boiled down: as §2

Values without a mark were called inactive. Records with an inconclusive call do not appear. The source made the active and inactive calls. Calls follow the shape of the dose curve; as a rule, active = well fitted curve in the direction sought with a large enough effect in the repeat runs; inconclusive = weak or mixed curves; inactive = no such curve, though single readings can be large; an effect the other way counts as inactive or inconclusive.
% is scaled to controls: 0 for no effect and ±100 for the full control effect.

On to `CCOC(=O)/C=C/C(=O)OCC`, for which the Potency result in assay [1], in assay [2], in assay [3], in [4], in assay [6] and in [7] was “inactive” throughout. Moreover, the Potency entry in assay [8], in assay [9], in [10], in [11], in assay [12] and in assay [13] was “inactive” throughout. Further, the Potency result in [14], in assay [15], in assay [16], in assay [17], in [18] and in assay [19] was “inactive” in each case. The max response in assay [5] was 11.5%.

With `O=C1NCCN1CCO`, the Potency entry in assay [1], in [2], in assay [3], in assay [4], in [6] and in [7] was “inactive” throughout. In addition, the Potency entry in assay [8], in assay [9], in assay [10], in assay [11], in assay [20] and in [12] was “inactive” in each case. The Potency entry in assay [13], in assay [15], in assay [16], in assay [17], in [18] and in [19] was “inactive” throughout. Further, in [5], the max response is 15.9%.

For `CC(C)C=O`, the Potency result in [1], in assay [2], in assay [3], in [4], in assay [6] and in assay [7] was “inactive” in each case. For the same molecule, the Potency result in assay [8], in [9], in [10], in assay [11], in [20] and in [12] was “inactive” each time. Moreover, the Potency entry in assay [13], in assay [15], in assay [16], in assay [17], in assay [18] and in [19] was “inactive” throughout. The max response in [5] was 0.0745%.

For the molecule `CCCCCCCCCI`, the results for the Potency in assay [1] and in assay [8] were 25 µM (active) and 35.3 µM (active), respectively. In addition, the Potency result in assay [2], in assay [3], in assay [4], in assay [6], in assay [7] and in assay [9] was “inactive” throughout. Besides, the Potency result in [10], in assay [11], in assay [20], in assay [12], in assay [13] and in assay [14] was “inactive” in each case. The Potency entry in assay [15], in [16], in [17], in [18] and in assay [19] was “inactive” each time. Besides, the max response in assay [5] was -1.11%.

`CN(C)CCN1C(=O)c2ccccc2N(C)c2ccccc21`: the Potency entry in [1], in assay [2], in assay [3], in assay [4], in assay [6] and in assay [7] was “inactive” in each case. Besides, the Potency result in assay [8], in [9], in assay [10], in [11], in assay [12] and in assay [13] was “inactive” each time. The Potency entry in [14], in assay [15], in assay [16], in assay [17], in assay [18] and in assay [19] was “inactive” throughout. The max response in assay [5] was -6.83%.

Consider `CC(=O)c1cc2ccccc2s1`, for which the Potency result in [1], in [2], in assay [3], in assay [4], in assay [6] and in [7] was “inactive” each time. Besides, the Potency entry in assay [8], in assay [9], in assay [10], in assay [11], in assay [20] and in [12] was “inactive” each time. Also, the Potency result in assay [13], in assay [14], in assay [15], in [16], in assay [17] and in assay [18] was “inactive” throughout. Also, the Potency entry in assay [19] is “inactive”. The max response in [5] was 2.63%.

With `CCC1CO1` (stereo not drawn), the Potency entry in [1], in [2], in assay [3], in assay [4], in [6] and in assay [7] was “inactive” throughout. The Potency entry in [8], in assay [9], in assay [10], in [11], in [12] and in assay [13] was “inactive” in each case. Also, the Potency result in assay [14], in [15], in assay [16], in assay [17] and in assay [18] was “inactive” throughout. For the same molecule, in [5], the max response is 4.39%.

In the case of `CCCCC(CC)CN` (stereo not drawn), the Potency entry in [1], in assay [2], in assay [3], in assay [4], in [6] and in assay [7] was “inactive” each time. The Potency entry in assay [8], in assay [9], in assay [10], in [11], in [20] and in assay [12] was “inactive” each time. Also, the Potency entry in assay [13], in assay [14], in assay [15], in [16], in assay [17] and in assay [18] was “inactive” in each case. Besides, the Potency result in assay [19] was “inactive”. For the same molecule, the max response in [5] was 4.35%.

With `OC1(c2ccccc2)CCNCC1`, the Potency entry in assay [1], in [2], in [3], in assay [4], in assay [6] and in [7] was “inactive” throughout. For the same molecule, the Potency entry in assay [8], in [9], in assay [10], in [11], in [12] and in [13] was “inactive” each time. Besides, the Potency entry in assay [14], in assay [15], in [16], in assay [17], in [18] and in assay [19] was “inactive” each time. The max response in [5] is 5.53%.

For `CCCCCCCCOc1ccc(C(=O)O)cc1`, the Potency result in assay [1], in [2], in assay [3], in assay [4], in [6] and in [7] was “inactive” in each case. Further, the Potency entry in assay [8], in assay [9], in assay [10], in assay [11], in assay [20] and in assay [12] was “inactive” in each case. In addition, the Potency result in assay [13], in [14], in assay [15], in assay [16], in assay [17] and in assay [18] was “inactive” throughout. Further, in assay [19], the Potency result was “inactive”. The max response in assay [5] is -8.38%.

With `N#CCCN(CCO)CCO`, the Potency result in assay [1], in assay [2], in assay [3], in assay [4], in assay [6] and in assay [7] was “inactive” throughout. Further, the Potency entry in assay [8], in [9], in assay [10], in assay [11], in assay [20] and in [12] was “inactive” throughout. The Potency entry in assay [13], in assay [14], in assay [15], in [16], in assay [17] and in assay [18] was “inactive” throughout. Besides, the Potency result in [19] is “inactive”. Moreover, in [5], the max response was 0.524%.

Consider `COc1ccccc1Oc1c(NS(=O)(=O)c2ccc(C(C)(C)C)cc2)nc(-c2ncccn2)nc1OCCO`, for which the Potency entry in assay [1], in assay [2], in assay [3], in assay [4], in assay [6] and in assay [7] was “inactive” each time. Besides, the Potency result in assay [8], in assay [9], in assay [10], in assay [11], in assay [20] and in assay [12] was “inactive” throughout. Also, the Potency entry in [13], in [14], in assay [15], in assay [16], in assay [17] and in [18] was “inactive” each time. In addition, the Potency result in assay [19] is “inactive”. Moreover, in [5], the max response was -19.3%.

Consider `CN1C(C(=O)Nc2ccccn2)=C(O)c2sccc2S1(=O)=O`, for which the Potency result in assay [1], in assay [2], in assay [3], in assay [4], in assay [6] and in assay [7] was “inactive” each time. The Potency entry in assay [8], in assay [9], in [10], in assay [11], in [20] and in [12] was “inactive” in each case. Also, the Potency result in assay [13], in assay [14], in assay [15], in [16], in assay [17] and in assay [18] was “inactive” each time. Further, in assay [19], the Potency result is “inactive”. Further, the max response in assay [5] is 6.41%.

With `Cc1ccccc1N=C(N)Nc1ccccc1C`, the Potency entry in [1], in assay [2], in assay [3], in [4], in [6] and in assay [7] was “inactive” throughout. Further, the Potency entry in assay [8], in assay [9], in assay [10], in assay [11], in assay [20] and in assay [12] was “inactive” each time. For the same molecule, the Potency result in assay [13], in assay [14], in [15], in assay [16], in assay [17] and in assay [18] was “inactive” in each case. For the same molecule, the Potency entry in assay [19] is “inactive”. The max response in [5] was -12.1%.
